# FLuc modulator = qHTS profiling assay for firefly luciferase inhibitor/activator using purifed enzyme and Km concentrations of substrates (counterscreen for miR-21 project); Luciferin 4-monooxygenase (Photinus pyralis), P08659; Potency, µM (series often up to 57.5 µM), actives largely listed as inhibitors; AID 588342, 2011; 6.9% of 360,000 active; purified FLuc, Km substrates, luminescence inhibition; note: nearly all actives have a fitted effect of over 55% in size
# Target sequence (P08659 whole entry, looked up): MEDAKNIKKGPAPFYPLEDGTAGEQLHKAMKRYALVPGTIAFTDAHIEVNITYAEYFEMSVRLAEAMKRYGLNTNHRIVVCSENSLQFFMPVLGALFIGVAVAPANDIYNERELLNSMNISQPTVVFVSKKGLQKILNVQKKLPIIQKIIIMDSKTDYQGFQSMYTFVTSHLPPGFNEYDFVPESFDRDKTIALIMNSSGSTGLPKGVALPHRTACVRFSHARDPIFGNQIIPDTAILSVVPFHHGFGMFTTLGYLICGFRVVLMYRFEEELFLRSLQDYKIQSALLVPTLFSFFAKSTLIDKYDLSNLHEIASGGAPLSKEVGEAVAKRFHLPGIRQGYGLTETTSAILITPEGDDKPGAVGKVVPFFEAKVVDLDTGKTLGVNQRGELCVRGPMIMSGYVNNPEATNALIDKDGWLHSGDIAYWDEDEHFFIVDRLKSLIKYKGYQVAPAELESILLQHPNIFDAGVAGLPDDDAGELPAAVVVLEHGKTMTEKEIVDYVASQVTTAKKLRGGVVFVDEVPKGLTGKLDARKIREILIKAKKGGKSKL
#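 Purified P. pyralis luciferase (10nM final) with 10uM D-luciferin and 10uM ATP (Km levels) in 50mM Tris acetate pH 7.5, 10mM Mg acetate, 0.01% Tween-20, 0.05% BSA; qHTS 6-point titration, ~60 µM downward; luminescence read.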
# NPC1 promoter act = qHTS Assay for NPC1 Promoter Activators | Huh7 NPC1 promoter luciferase reporter, 24 h | Potency, µM (doses to about 9.22 µM), most hits filed as activators | 2.4% of 320,000 active | AID 485313, 2010; note: nearly all actives have a fitted effect of over 60% in size
#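 Stably transfected Huh7 (NPC1 promoter→luciferase), 1500 cells/well in Opti-MEM + 10% FBS, 2 h settle, then compound 24 h at 37 °C. Luminescence after 10 min with Amplite reagent.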
# SMN2 splice enh = qHTS Assay for Enhancers of SMN2 Splice Variant Expression; AID 1458, 2008; HEK293 SMN2-luciferase splicing reporter, luminescence, 30-36 h; Potency, µM (series often up to 46.1 µM), most hits filed as activators; 2.8% of 210,000 active; note: nearly all actives have a fitted effect of over 55% in size
#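 qHTS luciferase splicing reporter: luminescence rises when SMN2 exon 7 is included in transfected HEK293 cells. Compound exposure lasted 30-36 h at 37C, with 4.5 mM final sodium butyrate as control, followed by a ONE-Glo read.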
# ELG1 DNA repair = qHTS screen for small molecules that inhibit ELG1-dependent DNA repair in human embryonic kidney (HEK293T) cells expressing luciferase-tagged ELG1; Potency, µM (highest dose often 46.1 µM), hits mostly inhibitors; HEK293T ELG1-luciferase reporter, luminescence, 16 h; DNA damage induced by 5-fluorouridine; 2.3% of 330,000 active; note: nearly all actives have a fitted effect of over 55% in size
#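 DMSO vehicle served as the neutral condition. Each well held 2,000 cells given 5-fluorouridine plus compound; after 16 hr at 37 °C/5% CO2, ONE-Glo was added and luciferase measured 30 min later.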
# ELG1 genotoxic = qHTS screen for small molecules that induce genotoxicity in human embryonic kidney (HEK293T) cells expressing luciferase-tagged ELG1; HEK293T ELG1-luciferase reporter, luminescence, 16 h; Potency, µM (titrated, usually from 46 µM), most hits filed as activators; 1.3% of 330,000 active; AID 504466, 2011; note: nearly all actives have a fitted effect of over 60% in size
#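 After overnight (16 hr) compound treatment at 37 °C, ELG1-luciferase HEK293T cells were lysed with ONE-Glo; luminescence quantified 30 min later at room temperature.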
# Rab9 promoter act = qHTS Assay for Rab9 Promoter Activators. 2.8% of 320,000 active. Huh7 Rab9 promoter-luciferase reporter, luminescence, 24 h. AID 485297, 2010. Potency, µM (series often up to 9.22 µM), hits mostly activators; note: nearly all actives have a fitted effect of over 60% in size
#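 Huh7 cells stably carrying a Rab9 promoter-luciferase reporter, 1500 cells per well in OP-MEM I with 10% FBS, treated with compound 24 hours at 37C. Luciferase activity read by luminescence after 10 minutes with Amplite reagent.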
# A number is an active result; i = inactive; ? = inconclusive; nt = no result shown; ! = not active in a repeat; [ ] = remark or other dose. Rows were chosen to be rich in hits. Some 9.2% of all compounds tested hit in one or more screens of this group. Calls come from the whole dose curve; as a rule, active = well fitted curve in the direction sought with a large enough effect; inconclusive = small, poorly fitted or top-dose-only effect, or another doubt; inactive = no such curve, though single readings can be large; an effect the other way counts as inactive or inconclusive.
SMILES,FLuc modulator,NPC1 promoter act,SMN2 splice enh,ELG1 DNA repair,ELG1 genotoxic,Rab9 promoter act
COC(=O)c1ccc(CSc2nc3ccccc3o2)cc1,1.1µM,1.6µM,22µM,?,?,0.89µM
O=C(c1cc2ccccc2oc1=O)N1CCN(c2ncccn2)CC1,21µM,i,i,?,18µM,?
COc1ccc(-c2csc(NC(=O)c3ccco3)n2)cc1,9.5µM,2.8µM,7.9µM,?,i,2.2µM
N/C(=N\OC(=O)c1ccc(Cl)c([N+](=O)[O-])c1)c1ccccc1,12µM,i,nt,?,i,i
C=CCC1(CC=C)CCCN1C(=O)C1CCC(=O)N(CCc2ccc(OC)cc2)C1 (configuration not stated),10.7µM,2.51µM,nt,?,?,2.51µM
COc1ccc(OC)c(Nc2ncnc3c2cnn3-c2ccccc2)c1,?,i,i,?,?,i
CCOc1ccc(NC(=O)c2cccs2)c([N+](=O)[O-])c1,?,?,7.1µM,?,?,1.6µM
O=c1c2c3c(sc2nc(NCCOCCO)n1Cc1ccco1)CCCCC3,16.9µM,?,nt,i,i,i
COc1cc(CNC(=O)c2cnc3c(-c4cccc(C)c4)c(C)nn3c2C)cc(OC)c1OC,i,nt,nt,nt,nt,nt
Cc1c(C(=O)Nc2ccccn2)oc2ccccc12,4.3µM,?,25µM,?,?,?
COc1ccc(CCNC(=O)C(=O)NCC(c2ccc3c(c2)OCO3)N2CCOCC2)cc1OC (configuration not stated),i,nt,nt,nt,nt,nt
COCc1cc(C)n(CC(=O)Nc2ccc(N3CCOCC3)cc2)c(=O)c1C#N,i,i,nt,i,i,i
O=C(/C=C/c1ccc(F)cc1)c1ccc(N2CCOCC2)cc1,1.2µM,i,nt,i,i,i
Cc1ccc(S(=O)(=O)N2CCOCC2)cc1NC(=O)COC(=O)CNC(=O)c1ccc(Oc2ccccc2)cc1,1.9µM,i,i,i,i,i
O=C(/C=C/c1ccccc1Cl)NCCc1ccccc1,19µM,?,?,?,i,?
O=C(CSc1nccn1-c1ccccc1)Nc1nc2ccccc2s1,23.9µM,nt,nt,nt,nt,nt
Cc1cccc(CC(C)NC(=O)c2cc(COc3ccc(C)c(C)c3)on2)n1 (configuration not stated),21µM,?,nt,?,i,?
C/C(=N\NS(=O)(=O)c1ccc(C)c([N+](=O)[O-])c1)c1ccc2c(c1)OCO2,11µM,i,nt,i,i,i
CSCC(=O)N1CCCC(CNC(=O)c2ccccc2Cl)C1 (configuration not stated),i,i,nt,i,i,i
Cc1cc(C(=O)N/N=C/c2ccncc2)c2ccccc2n1,i,i,nt,i,i,i
CC(C)n1cnc2cc(NCc3ccccn3)ccc21,23.9µM,1.78µM,17.8µM,?,?,?
O=c1cc(-c2ccncc2)oc2ccccc12,i,i,i,9.2µM,i,i
Cc1ccccc1Nc1nc(N)nc(CN2CCN(C(=O)c3ccccc3)CC2)n1,i,i,i,i,i,i
O=C(COC(=O)/C=C/c1ccc(OC(F)F)cc1)Nc1cccc(S(=O)(=O)N2CCOCC2)c1,nt,nt,nt,i,i,nt
COc1cc(C=O)ccc1OCCCOc1ccccc1C(=O)O,1.9µM,?,i,?,i,?
SMILES,FLuc modulator,NPC1 promoter act,SMN2 splice enh,ELG1 DNA repair,ELG1 genotoxic,Rab9 promoter act
Cc1ccc(S(=O)(=O)CCC(=O)NCCC2=CCCCC2)cc1,i,i,nt,?,i,i
CCCCn1nnnc1SCC(=O)Nc1sc2c(c1C#N)CCCC2,i,i,i,?,i,i
Cn1cccc1/C=C1\Cc2ccccc2C1=O,6.7µM,i,?,?,?,?
O=C(COc1cccc2ccccc12)N1CCN(c2ccccc2)CC1,i,i,i,8.2µM,i,i
O=C1Nc2ccccc2Oc2cc(Oc3ccccc3)ccc21,?,i,i,nt,nt,i
Cc1nc(NC(=O)c2ccccc2)sc1-c1csc(Nc2ccc(Cl)cc2Cl)n1,9.5µM,i,i,?,i,i
CCC(=O)Nc1cc(C(=O)OCC(=O)c2ccc(Cl)cc2Cl)ccc1C,2.13µM,i,i,i,i,i
Cc1cc(C)cc(NC(=O)CCS(=O)(=O)c2cccc3nsnc23)c1,i,nt,i,nt,nt,nt
Cc1ccc(N2CC(NC(=O)Cc3ccc(F)cc3)CC2=O)cc1C (configuration not stated),i,nt,nt,nt,nt,nt
COc1cc(-c2nnc(SCC(=O)NCc3ccccc3Cl)o2)cc(OC)c1OC,i,nt,nt,nt,nt,nt
Cc1ccc(SSc2cc(C)ccc2N)c(N)c1,4.78µM,1.12µM,nt,?,i,0.794µM
O=c1oc2ccccc2cc1-c1cn2cc(Cc3ccc(Cl)cc3)sc2n1,i,nt,i,nt,nt,nt
CCc1ccc(NC(=O)Nc2cccs2)cc1,0.85µM,1.1µM,14µM,?,?,0.79µM
Cc1noc(C)c1COC(=O)c1cccc(S(=O)(=O)N2CCOCC2)c1,i,i,nt,i,i,i
COc1ccc(CCNC(=O)C2CCCN(c3nc4c(C)cc(C)cc4s3)C2)cc1OC (configuration not stated),?,nt,2.8µM,nt,nt,nt
COc1ccc2nc(N/C(N)=N/C(=S)Nc3ccc(C)c(C)c3)nc(C)c2c1,i,i,i,i,i,i
Cc1ccc(Nc2nc(NCc3ccco3)c3ccccc3n2)cc1,21µM,i,i,?,i,i
CCc1ccc(/C=C/C(=O)c2ccc(N3CCOCC3)cc2)cc1,1.5µM,i,i,i,i,i
CC1CCc2c(sc(NC(=O)COC(=O)C3CCCO3)c2C#N)C1 (configuration not stated),?,i,i,?,i,i
COC(=O)c1cccc(NC(=O)CSc2nnc(C)n2C)c1,i,i,nt,i,i,i
Cn1c(=O)c2c(nc(Br)n2C/C=N/NC(N)=S)n(C)c1=O,i,i,nt,i,i,i
CN(C)C(=O)c1ccc(-n2cccn2)nc1,i,i,i,i,i,i
C=C1CCC(=O)C(C)CCC2C1CC2(C)C (configuration not stated),nt,nt,i,nt,nt,nt
Cc1ccccc1OCC1Cc2c(nc(N)c(C#N)c2N)O1 (configuration not stated),13.5µM,?,nt,?,?,?
CCc1ccc2oc(C(=O)Nc3c(C)n(C)n(-c4ccccc4)c3=O)cc(=O)c2c1,i,nt,i,nt,nt,nt
SMILES,FLuc modulator,NPC1 promoter act,SMN2 splice enh,ELG1 DNA repair,ELG1 genotoxic,Rab9 promoter act
CCOC(=O)C1CCN(C(C(=O)Nc2ccc3c(c2)OCCO3)c2ccccc2)CC1 (configuration not stated),i,i,i,i,i,i
Cc1ccc(NC(=O)/C(C#N)=C/c2ccccc2Cl)cc1C,11µM,nt,i,nt,nt,nt
CCOC(=O)N1N=C(c2ccccc2)CC1(O)C(C)(F)F (configuration not stated),i,i,i,i,i,i
Cc1nc2ccccc2nc(=O)c1NNc1ccccc1,?,?,11.2µM,?,9.2µM!,?
O=C(NCc1cccs1)c1csc2c1CCCCC2,i,i,i,i,i,i
Cc1nc(Cl)cc(N/N=C/c2ccc(O)cc2)n1,21µM,i,nt,?,?,i

# Screening data from PubChem.
